The source made the active and inactive calls. The calls were made as follows: active = hit-call score of the fitted dose curve at least 0.9, where 1 is the maximum; inactive = score below 0.9.

Chain of CCAAT/enhancer-binding protein beta (Homo sapiens) (P17676 whole entry, looked up): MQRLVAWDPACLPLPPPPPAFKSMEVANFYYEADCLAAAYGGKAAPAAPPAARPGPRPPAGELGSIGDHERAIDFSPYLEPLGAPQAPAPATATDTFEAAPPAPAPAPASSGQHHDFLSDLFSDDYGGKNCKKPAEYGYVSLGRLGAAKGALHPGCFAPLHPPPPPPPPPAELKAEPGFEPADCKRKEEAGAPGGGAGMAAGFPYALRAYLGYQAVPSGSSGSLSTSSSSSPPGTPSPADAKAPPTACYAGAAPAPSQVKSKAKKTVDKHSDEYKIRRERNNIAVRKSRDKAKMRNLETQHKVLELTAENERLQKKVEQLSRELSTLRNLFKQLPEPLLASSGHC

The target of the test is CCAAT/enhancer-binding protein beta (Homo sapiens) (UniProt P17676). Kind of test: ATG_C_EBP_CIS: Attagene CIS-FACTORIAL HepG2 Assay for human CCAAT/Enhancer Binding Protein (C/EBP) beta (AID 2282927). To be noted: HepG2 Attagene cis-factorial transcription factor reporter; actives raise or lower the signal. Summed up:
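Following a 24 h incubation with test chemical, transfected HepG2 cells yielded RNA whose reporter transcripts were quantified by RT-PCR and fluorescent capillary electrophoresis, with DMSO serving as baseline for bidirectional fitting.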
For `CCO[Si](CCC(F)(F)C(F)(F)C(F)(F)C(F)(F)C(F)(F)C(F)(F)F)(OCC)OCC`, the result was inactive. The value for `FC(F)(F)C(F)(F)C(F)(F)C(F)(F)CCI` was “inactive”. Consider `O=C(O)C(F)(F)C(F)(F)C(F)(F)C(F)(F)C(F)(F)C(F)(F)C(F)(F)C(F)(F)Cl`, for which the outcome was inactive. Turning to `Cc1ccc(S(=O)(=O)NCl)cc1`, the outcome was inactive. With `O=C(O)C(F)(F)C(F)(F)C(F)(F)C(F)(F)C(F)(F)C(F)(F)C(F)(F)C(F)(F)C(F)(F)C(F)F`, the outcome was inactive. Take `C1COCCN1`: the result was inactive.

Take `CC/C=C\CCOC(=O)c1ccccc1`: the result was inactive.

Consider `OCC(F)(F)C(F)(F)C(F)(F)C(F)F`, for which the outcome was inactive.

Consider `FC(F)(F)C(F)(F)C(F)(F)C(F)(F)C(F)(F)C(F)(F)CC1CO1` (centres undefined), for which the outcome was inactive. In the case of `COC(OC(C)=O)c1ccccc1` (centres undefined), the result was inactive. In the case of `NC(=O)C(F)(F)C(F)(F)C(F)(F)C(F)(F)F`, the outcome was inactive. The value for `O=C(O)C(F)(F)C(F)(F)OC(F)(F)F` was “inactive”.

For `O=C(Cl)C(F)(F)C(F)(F)C(F)(F)C(F)(F)C(F)(F)C(F)(F)C(F)(F)C(F)(F)F`, the result was inactive. With `O=S(=O)(OCCOC(F)(F)F)C(F)(F)F`, the result was inactive.

`FC(F)(F)C(F)(F)C(F)(F)CI`: the outcome was inactive. For the molecule `CC/C=C\CCOC(C)=O`, the outcome was inactive.

As for `CS(C)(=O)=O`, the result was inactive. Turning to `OCC(F)(F)C(F)(F)C(F)(F)F`, the result was inactive. In the case of `c1ccc(B(c2ccccc2)c2ccccc2)cc1`, the result was inactive. Then `FC(F)(F)C(F)(F)C(F)(F)C(F)(F)C(F)(F)C(F)(F)C(F)(F)C(F)(F)F`, with “inactive”. As for `CCN(CC)c1ccc2c(C)cc(=O)oc2c1`, the outcome was inactive. For the molecule `C=CC(F)(F)C(F)(F)C(F)(F)C(F)(F)C(F)(F)C(F)(F)C(F)(F)C(F)(F)F`, the result was inactive.

With `CC(Cc1ccc(O)c(O)c1)C(C)Cc1ccc(O)c(O)c1` (centres undefined), the outcome was inactive.

As to `CCCCCCCCCCCCCCCC[N+](C)(C)Cc1ccccc1`, the outcome was inactive.

In the case of `FC(F)(F)C(F)(F)C(F)(F)C(F)(F)C(F)(F)C(F)(F)C(F)(F)Br`, the result was inactive. As for `CC(C)=CCCC(C)CCOC(=O)C(C)C` (centres undefined), the result was inactive. Consider `C(=C(c1ccccc1)c1ccccc1)c1ccccc1`, for which the result was inactive. With `COC(=O)CCC(F)(F)C(F)(F)C(F)(F)C(F)(F)F`, the result was inactive. With `C#C[C@]1(O)CC[C@H]2[C@@H]3CCc4cc(OC)ccc4[C@H]3CC[C@@]21C`, the result was inactive. As to `O=S(=O)(OCC(F)F)C(F)(F)F`, the result was inactive.

As to `CC(CCl)OP(=O)(OC(C)CCl)OC(C)CCl` (centres undefined), the outcome was inactive. The value for `FC(F)(F)C(F)(F)C(F)(F)C(F)(F)C(F)(F)C(F)(F)C(F)(F)I` was “inactive”. Take `C=CC(F)(F)C(F)(F)C(F)(F)C(F)(F)C(F)(F)C(F)(F)C(F)(F)C(F)(F)C=C`: the outcome was inactive.

Turning to `CCCCCC=O`, the outcome was inactive.

The record behind these values is PubChem BioAssay (EPA / NIEHS).
